The values that follow come from PubChem BioAssay (NCATS).

A short description of this test: qHTS assay for small molecule activators of the p53 signaling pathway (AID 651743). Further: series mostly up to about 92 µM; % of control where 0% means no effect. The following applies: HCT-116 p53RE-bla, beta-lactamase FRET ratio, 16 h; activation: active compounds read high. In a few lines: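 After 16 hours compound treatment at 37 C, HCT-116 cells stably expressing p53RE-driven beta-lactamase were loaded with LiveBLAzer B/G FRET substrate for 2 hours at room temperature. Fluorescence intensity served as the p53 activation read-out.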
In general terms: Quantitative high-throughput screening tests each substance at several concentrations.

Records with an inconclusive call do not appear. A number with no mark means an inactive call. The call rests on the fitted dose curve; in most records, active means well fitted activation curve with a large enough effect in the signal ratio (not every such curve was filed as active); inconclusive means small, poorly fitted or top-dose-only effect, or a change in a side signal; inactive means flat fitted curve, though single readings scatter; the % refers to the signal ratio.

As to `CCCCN(CC)c1c([N+](=O)[O-])cc(C(F)(F)F)cc1[N+](=O)[O-]`, the activation was -2.46%.
